Screen size: about 330,000 compounds; about 1,400 (0.42%) were called active.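 Rule for the calls: active = at least 40% inhibition at 20 µM here, with at most 30% in a related deaminase screen; inactive = the rest.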 For the sample, actives were picked, then their nearest neighbours and some compounds at random.
These molecules were tested against DNA dC->dU-editing enzyme APOBEC-3A (Homo sapiens) (UniProt P31941) (assay: blockers of A3A cytidine deamination on DNA – biochemical, FAM/TAMRA oligo cleavage fluorescence, selectivity assay for APOBEC3G inhibitor project, primary screen (AID 493011;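 note: plate controls were A3A with DMSO for no effect and wells lacking A3A enzyme for full effect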)). Conditions: recombinant A3A, FAM/TAMRA ssDNA deamination fluorescence; at 20 µM; stronger effect = higher value.
DNA dC->dU-editing enzyme APOBEC-3A (Homo sapiens), sequence (P31941 whole entry, looked up): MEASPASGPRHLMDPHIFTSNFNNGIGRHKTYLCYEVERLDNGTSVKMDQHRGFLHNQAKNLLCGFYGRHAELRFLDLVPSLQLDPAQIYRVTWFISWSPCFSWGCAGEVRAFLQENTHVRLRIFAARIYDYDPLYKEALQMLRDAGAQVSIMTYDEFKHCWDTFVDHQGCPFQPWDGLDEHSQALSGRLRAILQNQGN
`COc1ccc(N2C(=O)CC(Nc3ccc(F)cc3)C2=O)c([N+](=O)[O-])c1` (stereo not drawn) was tested, and the inhibition was -1.69% (inactive). `CSc1ccccc1NC(=O)c1cnc2sc(C)cn2c1=O` was tested, and the inhibition was 0.854% (inactive). `CNc1ccc([N+](=O)[O-])cc1C(=O)O` was tested, and the inhibition was 43.2% (active). With `CC1=NN(C(=O)CCCc2ccccc2)C(O)(C(F)(F)F)C1` (stereo not drawn) the inhibition was -5.39% (inactive). With `COc1cc(C)c(Cl)cc1S(=O)(=O)n1ccnc1` the inhibition was -3.09% (inactive). `COc1ccccc1CNC(=O)CCCN1C(=O)NC2(CCCC2)C1=O` was tested, and the inhibition was -3.53% (inactive). In the case of `CC(C)Oc1ccc(C(CC(=O)N2CCOCC2)C(C)C)cc1` (stereo not drawn), the inhibition is reported as 2.91% (inactive). `CN1CCN(c2ccc(S(=O)(=O)N3CCOCC3)cc2NC(=O)CCc2ccccc2)CC1` was tested, and the inhibition was 3.6% (inactive). For `COc1ccccc1CNC(=O)C1CCN(S(C)(=O)=O)CC1`, the inhibition was 3.64% (inactive). In the case of `CCS(=O)(=O)c1ccc(-c2cccc(NC(=O)c3ccc(Br)o3)c2)nn1`, the inhibition is reported as 95.4% (active). With `N#Cc1c(NC(=O)c2ccc(N3CCOCC3)c([N+](=O)[O-])c2)sc2c1CCCC2` the inhibition was 2.01% (inactive). With `CCOc1ccc(CNC(=O)C2CC(=O)N(C3CCCC3)C2)cc1OC` (stereo not drawn) the inhibition was -5.29% (inactive). With `Cc1ccc(NS(=O)(=O)c2ccc(C(C)C)cc2)cc1S(=O)(=O)N1CCOCC1` the inhibition was 3.31% (inactive). With `CCOc1ccc(C)cc1S(=O)(=O)NC1CCCCCC1` the inhibition was 0.216% (inactive). In the case of `Cc1ccc(CCCOC(=O)C[N+]2(C)CCCC2)cc1`, the inhibition is reported as 29.9% (inactive). In the case of `O=C(N/N=C/C=C/c1ccccc1)C1CC1(c1ccccc1)c1ccccc1` (stereo not drawn), the inhibition is reported as 1.87% (inactive). `O=C(CSc1ccc([N+](=O)[O-])cn1)Nc1ccc(N2CCOCC2)c(Cl)c1` was tested, and the inhibition was -1.64% (inactive). With `O=C(NC1CC1)C1CCCN(C(=O)NC2CCCCC2)C1` (stereo not drawn) the inhibition was -2.29% (inactive). In the case of `O=C(COC(=O)Cc1ccccc1F)NNC(=O)c1ccc(Cl)cc1`, the inhibition is reported as 2.91% (inactive). For `CCOC(=O)c1ccc(NC(=O)CSc2ncccn2)cc1`, the inhibition was 66.1% (active). With `COc1ccc2[nH]c(=O)c(CNc3ccc(C)c(C)c3)cc2c1` the inhibition was 0.515% (inactive). For `Cc1ccc(CCCOC(=O)C[N+]2(C)CCCCC2)cc1`, the inhibition was 75.2% (active). With `C/C(=N\NC(=O)c1cc(-c2ccc(O)cc2)nc2ccccc12)c1cccnc1` the inhibition was -0.382% (inactive). With `O=C(CSc1nc2ccccc2c(=O)[nH]1)Nc1nc(-c2ccc(Br)cc2)cs1` the inhibition was 44.5% (active). In the case of `COc1ccc(C)cc1NC(=O)c1[nH]c(C)c(C(C)=O)c1C`, the inhibition is reported as -4.64% (inactive). With `CCOC(=O)c1ccc(NC(=O)CNC(=O)c2ccco2)cc1` the inhibition was -2.59% (inactive). `CCCCNC(=O)N1CCCC(N(C)CCc2ccc(OC)c(OC)c2)C1` (stereo not drawn) was tested, and the inhibition was -3.11% (inactive). With `CC(=O)c1ccc(N=C2SCCCN2C(=O)C2CCCCC2)cc1` the inhibition was 4.36% (inactive). In the case of `Cc1cccc(C(=O)NCC(=O)OCC(=O)N(C)CC(=O)Nc2ccccc2Cl)c1`, the inhibition is reported as -1.62% (inactive). With `O=C(c1n[nH]c2c1CCC2)N1CCCC(Nc2cccc(F)c2)C1` (stereo not drawn) the inhibition was -3.42% (inactive). In the case of `COC(=O)C1=C(C)N(C)C(=S)NC1c1ccccc1` (stereo not drawn), the inhibition is reported as -2.13% (inactive). `CC(=O)Nc1ccc(NC(=O)CSc2nnc(C3CC3)n2-c2ccccc2)cc1` was tested, and the inhibition was 10.5% (inactive). `CC[n+]1cc(C)ccc1/C=C/c1ccc(N(C)C)cc1` was tested, and the inhibition was 64.4% (active). `Nc1ccc(C(=O)NCc2ccccc2)cc1` was tested, and the inhibition was 5.23% (inactive). With `COc1ccc(C2C3=C(CCCC3=O)N(CC(=O)O)C3=C2C(=O)CCC3)cc1` the inhibition was -0.629% (inactive). With `CCS(=O)(=O)C1=NSC2=NC(=O)/C(=C\c3ccc(OS(=O)(=O)c4ccccc4)cc3)C(=N)N21` the inhibition was -0.304% (inactive). In the case of `O=C(CN1CCN(S(=O)(=O)c2cc(Cl)ccc2Cl)CC1)c1ccc(O)c(O)c1`, the inhibition is reported as -5.68% (inactive). With `COc1cccc(NC(=O)CN(C)C(=O)/C=C/c2cn(-c3ccccc3)nc2-c2cccs2)c1` the inhibition was -4.72% (inactive). With `COc1cc(/C=N/NC(=O)Nc2ccccc2)ccc1OCCOc1ccccc1C` the inhibition was -4.86% (inactive). With `CCN(CC)CCOC(=O)c1ccc(NC(=O)CNC(=O)c2ccccc2)cc1` the inhibition was 49.1% (active). `O=C(COc1ccccc1)Nc1ccc(C(=O)N2CCCC2)cc1` was tested, and the inhibition was 0.542% (inactive). With `O=C(NCCCNCc1ccccc1)c1ccc(/C=N/O)nc1` the inhibition was 0.078% (inactive). For `CCOc1ccc(C(=O)NCC(=O)N2CCCCCCC2)cc1OCC`, the inhibition was -0.114% (inactive). `CSc1ccc(/C=C2\NC(=O)NC2=O)cc1` was tested, and the inhibition was -4.33% (inactive). With `COc1ccc(CC(=O)N2N=C(C)CC2(O)C(F)(F)F)cc1` (stereo not drawn) the inhibition was -1.7% (inactive). In the case of `CS(=O)(=O)NCc1ccc(C(=O)NCc2ccccc2)cc1`, the inhibition is reported as -3.29% (inactive). For `CC(C)CCOc1ccc(C(=O)C[N+]2(C)CCOCC2)cc1`, the inhibition was 83.1% (active). In the case of `CCCc1nc(-c2cc3cc(C)ccc3[nH]c2=O)no1`, the inhibition is reported as 40.2% (active). `C/C=C(/C)C(=O)OC1Cc2c(ccc3ccc(=O)oc23)OC1(C)C` (stereo not drawn) was tested, and the inhibition was -4.35% (inactive). In the case of `CCc1c(C)nc2ncnn2c1N1CCC(C(=O)NCc2ccc3c(c2)OCO3)CC1`, the inhibition is reported as 2.23% (inactive). In the case of `CC1CCCCC1NC(=O)CSc1nnc(N)s1` (stereo not drawn), the inhibition is reported as -0.077% (inactive). With `CCN(CC(=O)Nc1cc(Cl)ccc1C)C(=O)Cn1c(=O)cnc2ccccc21` the inhibition was 10.7% (inactive). With `COc1ccc(NC(=O)CN(C)C(=O)/C=C/c2cn(Cc3ccccc3)nc2-c2cccnc2)cc1` the inhibition was 43.8% (active). In the case of `C[N+](C)(C)CCNC(=O)c1cc[n+](Cc2ccccc2)c(/C=N/O)c1`, the inhibition is reported as 77.9% (active). For `COc1ccc(C)cc1NC(=O)CCCN1C(=O)NC(C)(C)C1=O`, the inhibition was 47.3% (active). With `COc1ccc(/C=C/C(=O)OCC(=O)NCc2cccs2)cc1OC` the inhibition was 2.47% (inactive). `C[N+](C)(C)CCOP(=O)([O-])OC[C@H](O)CO` was tested, and the inhibition was -3.05% (inactive). In the case of `CC1CCN(S(=O)(=O)c2ccc(S(=O)(=O)NCc3ccco3)cc2)CC1`, the inhibition is reported as -4.88% (inactive).

Source: PubChem BioAssay AID493011 (Sanford-Burnham Center for Chemical Genomics, 2011)
